We go through 40 compounds from PubChem BioAssay (NCI).

The structures appear in SMILES notation. The panel holds about 79,000 compounds, 15% with a hit somewhere; the sample as a whole holds those more often. Unmarked numbers belong to inactive results. Active and inactive are the calls of the source. No stated cut-off is given here; in the data, active means growth inhibition above about 70%; inactive means the rest.

A short description of the first experiment: NCI Yeast Anticancer Drug Screen. Data for the rad50 strain (AID 155).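 Further: 0% = growth of vehicle-only cultures of the same strain.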 Conditions: S. cerevisiae rad50 strain growth inhibition; at 50.0 µM (retest, dose inferred, filed as 5.0); active compounds read high. In short, it runs like this:
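A DNA repair-deficient yeast mutant serves as the test organism; compound-induced growth inhibition is calculated against vehicle-treated cells.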
`COc1ccc(P2(=S)Oc3ccc(C(c4ccccc4)(c4ccccc4)c4ccccc4)cc3O2)cc1` (configuration not stated): the growth inhibition is 96% (active).

For `Cc1cc[n+](C2=C(Nc3c(C)cccc3C)C(=O)c3ccccc3C2=O)cc1`, the growth inhibition was 88% (active).

As for `C(#C[PH+](c1ccccc1)c1ccccc1)c1ccccc1.C(#C[PH+](c1ccccc1)c1ccccc1)c1ccccc1.C(#C[PH+](c1ccccc1)c1ccccc1)c1ccccc1.[C-]#[O+].[C-]#[O+].[C-]#[O+].[Cr]`, the growth inhibition is 35%.

Regarding `CC(=O)O.[RuH].c1ccc([PH+](c2ccccc2)c2ccccc2)cc1.c1ccc([PH+](c2ccccc2)c2ccccc2)cc1.c1ccc([PH+](c2ccccc2)c2ccccc2)cc1`, the growth inhibition is 75% (active).

Consider `O=C(N/N=C/c1cc(Br)cc(Br)c1[O-])c1ccccc1O.O=C(N/N=C/c1cc(Br)cc(Br)c1[O-])c1ccccc1O.[Ni+2]`, for which the growth inhibition was 98% (active).

As for `O=C(C[n+]1ccccc1)C1CCc2ccccc2C1` (configuration not stated), the growth inhibition is -4%.

With `CC(=O)[O-].CC(=O)[O-].O=C(N/N=C/c1cc(Cl)cc(Cl)c1[OH2+])c1ccncc1.[Zn+2]`, the growth inhibition is 9%.

As for `ClCCN(CCCl)CCN1c2ccc3ccccc3c2Sc2ccc3ccccc3c21`, the growth inhibition is 2%.

On to `C=CCc1cc(Cl)ccc1OC(=O)N(C)C`, for which the growth inhibition was -2%.

Turning to `CC(=O)[O][Sn]([CH3])([CH3])[c]1ccccc1`, the growth inhibition was 78% (active).

With `NCCNCCNCCNCCN` (tested in a mixture with another compound), the growth inhibition is 1%.

For the compound `CC(=O)[CH-]C(C)=O.CC(=O)[CH-]C(C)=O.[O-]c1ccccc1.[O-]c1ccccc1.[Ti+4]`, the growth inhibition was 25%.

As for `NC(=O)c1ccc(C(=O)Nc2ccc([As](=O)(O)O)cc2)cc1`, the growth inhibition is 21%.

Consider `[C-]#[O+].[C-]#[O+].[CH3][Sn]([CH3])[c]1ccccc1.[Fe+5].[c-]1[c-][c-][cH-][c-]1`, for which the growth inhibition was 82% (active).

For the compound `CC(C)(C)S.[Hg]`, the growth inhibition was 98% (active).

Take `O=C(O)C(O)(c1ccc(-c2ccccc2)cc1)c1ccc(-c2ccccc2)cc1`: the growth inhibition is 91% (active).

With `Cc1ccc2c(-c3ccccc3)c3ccccc3[s+]c2c1`, the growth inhibition is 99% (active).

Regarding `CCOC(=O)[C]1([Pb]([CH3])([CH3])[CH3])N=NC(C(=O)OC)=C1C(=O)OC` (configuration not stated), the growth inhibition is 32%.

Regarding `CCCNC1=C(C)C(=O)C2=C(C1=O)[C@H](COC(N)=O)[C@]1(OC)[C@@H]3N[C@@H]3CN21`, the growth inhibition is 66%.

Take `CC(=O)c1ccc(-[n+]2c(C)cc(-c3ccccc3)cc2C)cc1`: the growth inhibition is -1%.

With `CN1C(=O)C23CC4=CC=CC(O)C4N2C(=O)C1(CO)SS3` (configuration not stated), the growth inhibition was 99% (active).

For `CCN1CCC(O)(c2ccc(O)cc2)C(C(=O)c2ccc(O)cc2)C1` (configuration not stated), the growth inhibition was -9%.

As for `CCCCCCCC[As](C)(=O)O`, the growth inhibition is -121%.

Take `CCCCCCC(=O)[O][Hg][c]1ccccc1`: the growth inhibition was 99% (active).

As to `CCC[CH2][Sn]1([CH2]CCC)[O]C(=O)CN=Cc2ccccc2[O]1`, the growth inhibition is 88% (active).

With `C[C@]12CC[C@H](O)C[C@@H]1CC[C@@H]1[C@@H]2CC[C@]2(C)C(=O)/C(=C/O)C[C@@H]12`, the growth inhibition was 80% (active).

Turning to `CC(CCc1ccccc1)NC(C)C(O)c1ccc(O)cc1` (configuration not stated), the growth inhibition is 32%.

The same experiment, now with this note: S. cerevisiae rad50 strain growth inhibition; at 50.0 µM; active compounds read high.
Take `CCOC(=O)C1C(O)=C(P(=O)(C2=C(O)C(C(=O)OCC)C(c3ccc(OC(C)=O)cc3)C(C(=O)O)C2=O)N(CCCl)CCCl)C(=O)C(C(=O)O)C1c1ccc(OC(C)=O)cc1` (configuration not stated): the growth inhibition was 45.6%.

For `c1ccc([As+](c2ccccc2)(c2ccccc2)c2cccc3ccccc23)cc1`, the growth inhibition was 99% (active).

As for `CCCCCCCCc1ccc(OCCN(CCCl)CCCl)cc1`, the growth inhibition was 98.7% (active).

`S=C=NCCc1ccccc1`: the growth inhibition was 72% (active).

As for `COC1=C(Cl)C(=O)c2ccccc2C1=O`, the growth inhibition is 99.2% (active).

For `CN(C)c1ccc(N=Nc2cccc(C(=O)[O-])c2)cc1.CN(C)c1ccc(N=Nc2cccc(C(=O)[O-])c2)cc1.NC1CCCCC1N.O=[N+]([O-])O.[Pt+4]`, the growth inhibition is 91% (active).

In the case of `CCOC(=O)c1ccc(N=Cc2ccc(N(CCCl)CCCl)cc2C)cc1`, the growth inhibition was 49.5%.

For the compound `O=c1s[se]c2ccccc12`, the growth inhibition is 84.2% (active).

Consider `CC1CCC2(OC1)OC1C(O)C3C4CCC5CC(OC6OC(CO)C(OC7OC(CO)C(O)C(OC8OCC(O)C(O)C8O)C7OC7OC(CO)C(O)C(OC8OC(CO)C(O)C(O)C8O)C7O)C(O)C6O)C(O)CC5(C)C4CCC3(C)C1C2C` (configuration not stated), for which the growth inhibition is 93.2% (active).

On to `CN(C)c1ccc(/C=C/c2cc3scc(-c4ccccc4)[n+]3c3ccccc23)cc1`, for which the growth inhibition was 98.7% (active).

As for `CSCCC([NH-])C(=O)O.CSCCC([NH-])C(=O)O.[Zn+2]` (configuration not stated), the growth inhibition was 98.2% (active).

In the case of `O=C(O)CN1CCN(CC(=O)O)CC(=O)[O][Hg][O]C(=O)C1`, the growth inhibition is 99.3% (active).

Consider `Cc1c2ccncc2c(CN(CCCl)CCCl)c2c3ccccc3n(C)c12`, for which the growth inhibition is 90.3% (active).

With `COc1ccc(P2(=S)Oc3ccc(C(c4ccccc4)(c4ccccc4)c4ccccc4)cc3O2)cc1` (configuration not stated), the growth inhibition is 38.6%.

As for `Cc1cc[n+](C2=C(Nc3c(C)cccc3C)C(=O)c3ccccc3C2=O)cc1`, the growth inhibition was 89.7% (active).

As to `C(#C[PH+](c1ccccc1)c1ccccc1)c1ccccc1.C(#C[PH+](c1ccccc1)c1ccccc1)c1ccccc1.C(#C[PH+](c1ccccc1)c1ccccc1)c1ccccc1.[C-]#[O+].[C-]#[O+].[C-]#[O+].[Cr]`, the growth inhibition was 83.2% (active).

With `CC(=O)O.[RuH].c1ccc([PH+](c2ccccc2)c2ccccc2)cc1.c1ccc([PH+](c2ccccc2)c2ccccc2)cc1.c1ccc([PH+](c2ccccc2)c2ccccc2)cc1`, the growth inhibition is 43.5%.

Take `O=C(N/N=C/c1cc(Br)cc(Br)c1[O-])c1ccccc1O.O=C(N/N=C/c1cc(Br)cc(Br)c1[O-])c1ccccc1O.[Ni+2]`: the growth inhibition is 18.4%.

For the compound `O=C(C[n+]1ccccc1)C1CCc2ccccc2C1` (configuration not stated), the growth inhibition is 9.25%.

On to `CC(=O)[O-].CC(=O)[O-].O=C(N/N=C/c1cc(Cl)cc(Cl)c1[OH2+])c1ccncc1.[Zn+2]`, for which the growth inhibition was 31%.

In the case of `ClCCN(CCCl)CCN1c2ccc3ccccc3c2Sc2ccc3ccccc3c21`, the growth inhibition is 32.7%.

For `C=CCc1cc(Cl)ccc1OC(=O)N(C)C`, the growth inhibition is -7.75%.

As for `CC(=O)[O][Sn]([CH3])([CH3])[c]1ccccc1`, the growth inhibition is 81.2% (active).

For the compound `NCCNCCNCCNCCN` (tested in a mixture with another compound), the growth inhibition was 90.3% (active).

In the case of `CC(=O)[CH-]C(C)=O.CC(=O)[CH-]C(C)=O.[O-]c1ccccc1.[O-]c1ccccc1.[Ti+4]`, the growth inhibition was 40.3%.

Regarding `NC(=O)c1ccc(C(=O)Nc2ccc([As](=O)(O)O)cc2)cc1`, the growth inhibition was -3.85%.

For `[C-]#[O+].[C-]#[O+].[CH3][Sn]([CH3])[c]1ccccc1.[Fe+5].[c-]1[c-][c-][cH-][c-]1`, the growth inhibition is 95.3% (active).

Consider `CC(C)(C)S.[Hg]`, for which the growth inhibition was 99.5% (active).

For `O=C(O)C(O)(c1ccc(-c2ccccc2)cc1)c1ccc(-c2ccccc2)cc1`, the growth inhibition is 96.4% (active).

`Cc1ccc2c(-c3ccccc3)c3ccccc3[s+]c2c1`: the growth inhibition was 99.5% (active).

Take `CCOC(=O)[C]1([Pb]([CH3])([CH3])[CH3])N=NC(C(=O)OC)=C1C(=O)OC` (configuration not stated): the growth inhibition was 68.8%.

As for `CCCNC1=C(C)C(=O)C2=C(C1=O)[C@H](COC(N)=O)[C@]1(OC)[C@@H]3N[C@@H]3CN21`, the growth inhibition was 36.8%.

In the case of `CC(=O)c1ccc(-[n+]2c(C)cc(-c3ccccc3)cc2C)cc1`, the growth inhibition was -15.4%.

For the compound `CN1C(=O)C23CC4=CC=CC(O)C4N2C(=O)C1(CO)SS3` (configuration not stated), the growth inhibition is 92.8% (active).

Consider `CCN1CCC(O)(c2ccc(O)cc2)C(C(=O)c2ccc(O)cc2)C1` (configuration not stated), for which the growth inhibition was 72% (active).

For the compound `CCCCCCCC[As](C)(=O)O`, the growth inhibition is 4.95%.

For the compound `CCCCCCC(=O)[O][Hg][c]1ccccc1`, the growth inhibition is 99.3% (active).

As to `CCC[CH2][Sn]1([CH2]CCC)[O]C(=O)CN=Cc2ccccc2[O]1`, the growth inhibition was 88.5% (active).

With `C[C@]12CC[C@H](O)C[C@@H]1CC[C@@H]1[C@@H]2CC[C@]2(C)C(=O)/C(=C/O)C[C@@H]12`, the growth inhibition was 54.5%.

As for `CC(CCc1ccccc1)NC(C)C(O)c1ccc(O)cc1` (configuration not stated), the growth inhibition is 49%.
